Experimental data reported in PubChem BioAssay.
Calls of active or inactive are those of the source.

Legend:
[1] = binders of probe aFSTL3 on microarray, primary screen, stem cell growth factor project, biochemical, small-molecule microarray, fluorescence 635/667 (AID 1064); conditions: higher = more signal;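 further: measures binding of the biotinylated anti-FSTL3 antibody to printed compounds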
[2] = binders from COS7 lysate, DM2A8 probe, primary screen, torsin A project, cell lysate, small-molecule microarray, fluorescence 635/667 (AID 1065); conditions: higher = more signal, COS7 lysate expressing mutant human TOR1A
[3] = binders of probe aFGF2 on microarray, primary screen, stem cell growth factor project, biochemical, small-molecule microarray, fluorescence 635/667 (AID 1067); conditions: higher = more signal;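 further: measures binding of biotinylated aFGF2 protein to printed compounds on slides; z-score merges feature fluorescence and signal-to-noise across triplicate slides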
[4] = binders of probe aFGF10 on microarray, primary screen, stem cell growth factor project, biochemical, small-molecule microarray, fluorescence 635/667 (AID 1071); conditions: higher = more signal;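 further: score merges 667 nm spot intensity and signal to noise from triplicate slides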
[5] = molecular target: Neurogenic locus notch homolog protein 2 (Homo sapiens) (UniProt Q04721); experiment: Notch2 binders on small-molecule microarrays, primary screen, biochemical, small-molecule microarray, 635 nm fluorescence, stem cell growth factors (AID 1073); conditions: Notch2 binding, higher = more signal
[6] = molecular target: Pro-neuregulin-1, membrane-bound isoform (Homo sapiens) (UniProt Q02297); experiment: NRG1 binders on small-molecule microarrays, primary screen, psychiatric disease protein project, biochemical, small-molecule microarray, fluorescence 635/667 (AID 1075); conditions: NRG1 binding, 635 nm fluorescence, higher = more signal;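 further: score combines 667 nm spot fluorescence with signal to noise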
Sequence of Pro-neuregulin-1, membrane-bound isoform (Homo sapiens) (Q02297 whole entry, looked up, the tested form may be a part, canonical isoform): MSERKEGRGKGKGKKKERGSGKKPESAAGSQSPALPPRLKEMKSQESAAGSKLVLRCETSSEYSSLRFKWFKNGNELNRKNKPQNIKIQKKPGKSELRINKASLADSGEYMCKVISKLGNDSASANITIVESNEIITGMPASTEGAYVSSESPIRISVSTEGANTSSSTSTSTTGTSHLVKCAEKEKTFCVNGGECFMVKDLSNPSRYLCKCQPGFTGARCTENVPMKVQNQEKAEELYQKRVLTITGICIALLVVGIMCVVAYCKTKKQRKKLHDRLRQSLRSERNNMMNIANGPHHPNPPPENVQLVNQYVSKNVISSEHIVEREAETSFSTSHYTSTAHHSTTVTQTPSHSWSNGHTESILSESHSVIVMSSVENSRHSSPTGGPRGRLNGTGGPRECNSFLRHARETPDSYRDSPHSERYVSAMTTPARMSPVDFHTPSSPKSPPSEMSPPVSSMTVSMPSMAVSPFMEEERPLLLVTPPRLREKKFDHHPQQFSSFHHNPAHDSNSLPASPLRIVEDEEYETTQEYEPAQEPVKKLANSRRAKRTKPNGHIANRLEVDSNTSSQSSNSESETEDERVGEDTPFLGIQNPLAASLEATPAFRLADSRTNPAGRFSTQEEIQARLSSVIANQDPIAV

[7] = system: Neuregulin-1 EGF-like domain; experiment: binders of neuregulin-1 EGF-like domain, primary screen, biochemical, small-molecule microarray, 635 nm fluorescence (AID 1081); conditions: small-molecule microarray binding, higher = more signal;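 further: binding of the protein to compounds printed on small-molecule microarray slides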
[8] = FRG1 promoter luciferase signal modulators, primary screen, FRG1 inhibition for FSHD, cell-based, C2C12 myotubes, firefly/Renilla luciferase, luminescence (AID 1084); conditions: higher = more signal, called active from +8 up or from −8 down
[9] = binders of probe aFST on microarray, primary screen, stem cell growth factor project, biochemical, small-molecule microarray, fluorescence 635/667 (AID 1086); conditions: higher = more signal;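 further: score merges 667 nm fluorescence with signal-to-noise of each printed compound spot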
[10] = binders of probe aHhip on microarray, primary screen, stem cell growth factor project, biochemical, small-molecule microarray, fluorescence 635/667 (AID 1087); conditions: higher = more signal;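 further: score merges spot fluorescence at 667nm with spot signal to noise ratio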
[11] = system: PRMT1 (protein arginine N-methyltransferase 1); experiment: PRMT1 binders on small-molecule microarrays, primary screen, biochemical, small-molecule microarray, 635 nm fluorescence (AID 1088); conditions: small-molecule microarray binding, higher = more signal;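 further: binding of Prmt1 protein to compounds spotted on small-molecule microarray slides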
[12] = yeast growth modulation, basal conditions, primary screen, YJM789 clinical isolate, OD600, 24 h (AID 1089);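 further: growth of clinical yeast isolate S. cerevisiae YJM 789 seeded 1000 cells per well; test concentration not given here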; conditions: S. cerevisiae YJM789 growth, higher = more signal, called active from +8 up or from −8 down
[13] = fission yeast growth modulation, primary screen, strain 972, OD600, 24 h, no modulator (AID 1090);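 further: basal condition with compound alone and no growth modifier present; test concentration not given here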; conditions: S. pombe 972 growth, higher = more signal, called active from +8 up or from −8 down
[14] = S. cerevisiae growth modulation with rapamycin, primary screen, strain BY4716, OD600, 96 h (AID 1091); conditions: higher = more signal, called active from +8 up or from −8 down; further: test concentration not given here
[15] = molecular target: Torsin-1A-interacting protein 2 (Homo sapiens) (UniProt Q8NFQ8); experiment: LULL1 binders on small-molecule microarray, primary screen, cell lysate, human LULL1 lysate, 635/667 nm fluorescence (AID 1092); conditions: hLULL1 lysate binding, 635 nm fluorescence, higher = more signal;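 further: probe is lysate of COS7 cells overexpressing human LULL1; score merges per-feature 667 nm fluorescence with signal-to-noise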
Sequence of Torsin-1A-interacting protein 2 (Homo sapiens) (Q8NFQ8 whole entry, looked up): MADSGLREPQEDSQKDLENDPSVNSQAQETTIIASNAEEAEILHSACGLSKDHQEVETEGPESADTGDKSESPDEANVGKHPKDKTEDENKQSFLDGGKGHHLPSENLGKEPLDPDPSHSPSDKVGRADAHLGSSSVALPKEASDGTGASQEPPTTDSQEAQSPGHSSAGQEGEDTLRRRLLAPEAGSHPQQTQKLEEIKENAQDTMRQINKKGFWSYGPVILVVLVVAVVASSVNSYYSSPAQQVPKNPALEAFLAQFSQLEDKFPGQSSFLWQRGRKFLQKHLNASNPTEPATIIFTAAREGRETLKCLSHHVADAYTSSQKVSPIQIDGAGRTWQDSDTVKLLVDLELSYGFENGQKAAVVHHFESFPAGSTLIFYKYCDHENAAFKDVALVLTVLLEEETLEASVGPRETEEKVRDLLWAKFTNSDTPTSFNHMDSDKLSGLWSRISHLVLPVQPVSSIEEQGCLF

[16] = E. coli growth modulation, two-sided OD650, primary screen, E. coli filamentation project, strain DRC41, 24 h (AID 1093); conditions: OD650, 24 h, higher = more signal, called active from +8 up or from −8 down;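 further: MC1000 strain lacking acrAB efflux and sulA so SOS filamentation is blocked; test concentration not given here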
[17] = small-molecule microarray binders of probe aLefty2, primary screen, biochemical, biotinylated probe, 635/667 nm fluorescence (AID 1094); conditions: higher = more signal;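 further: score merges spot fluorescence near 667 nm with spot signal-to-noise ratio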
[18] = system: Noggin (protein binding on small-molecule microarray); experiment: Noggin binders on small-molecule microarray, primary screen, biochemical, 635/667 nm fluorescence (AID 1095); conditions: 635 nm fluorescence, higher = more signal;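 further: score merges 667 nm feature fluorescence with signal to noise over triplicate slides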
[19] = molecular target: Neurogenic locus notch homolog protein 3 (Homo sapiens) (UniProt Q9UM47); experiment: NOTCH3 binders on small-molecule microarray, primary screen, biochemical, 635/667 nm fluorescence (AID 1096); conditions: NOTCH3 binding, 635 nm fluorescence, higher = more signal
Sequence of Neurogenic locus notch homolog protein 3 (Homo sapiens) (Q9UM47 whole entry, looked up): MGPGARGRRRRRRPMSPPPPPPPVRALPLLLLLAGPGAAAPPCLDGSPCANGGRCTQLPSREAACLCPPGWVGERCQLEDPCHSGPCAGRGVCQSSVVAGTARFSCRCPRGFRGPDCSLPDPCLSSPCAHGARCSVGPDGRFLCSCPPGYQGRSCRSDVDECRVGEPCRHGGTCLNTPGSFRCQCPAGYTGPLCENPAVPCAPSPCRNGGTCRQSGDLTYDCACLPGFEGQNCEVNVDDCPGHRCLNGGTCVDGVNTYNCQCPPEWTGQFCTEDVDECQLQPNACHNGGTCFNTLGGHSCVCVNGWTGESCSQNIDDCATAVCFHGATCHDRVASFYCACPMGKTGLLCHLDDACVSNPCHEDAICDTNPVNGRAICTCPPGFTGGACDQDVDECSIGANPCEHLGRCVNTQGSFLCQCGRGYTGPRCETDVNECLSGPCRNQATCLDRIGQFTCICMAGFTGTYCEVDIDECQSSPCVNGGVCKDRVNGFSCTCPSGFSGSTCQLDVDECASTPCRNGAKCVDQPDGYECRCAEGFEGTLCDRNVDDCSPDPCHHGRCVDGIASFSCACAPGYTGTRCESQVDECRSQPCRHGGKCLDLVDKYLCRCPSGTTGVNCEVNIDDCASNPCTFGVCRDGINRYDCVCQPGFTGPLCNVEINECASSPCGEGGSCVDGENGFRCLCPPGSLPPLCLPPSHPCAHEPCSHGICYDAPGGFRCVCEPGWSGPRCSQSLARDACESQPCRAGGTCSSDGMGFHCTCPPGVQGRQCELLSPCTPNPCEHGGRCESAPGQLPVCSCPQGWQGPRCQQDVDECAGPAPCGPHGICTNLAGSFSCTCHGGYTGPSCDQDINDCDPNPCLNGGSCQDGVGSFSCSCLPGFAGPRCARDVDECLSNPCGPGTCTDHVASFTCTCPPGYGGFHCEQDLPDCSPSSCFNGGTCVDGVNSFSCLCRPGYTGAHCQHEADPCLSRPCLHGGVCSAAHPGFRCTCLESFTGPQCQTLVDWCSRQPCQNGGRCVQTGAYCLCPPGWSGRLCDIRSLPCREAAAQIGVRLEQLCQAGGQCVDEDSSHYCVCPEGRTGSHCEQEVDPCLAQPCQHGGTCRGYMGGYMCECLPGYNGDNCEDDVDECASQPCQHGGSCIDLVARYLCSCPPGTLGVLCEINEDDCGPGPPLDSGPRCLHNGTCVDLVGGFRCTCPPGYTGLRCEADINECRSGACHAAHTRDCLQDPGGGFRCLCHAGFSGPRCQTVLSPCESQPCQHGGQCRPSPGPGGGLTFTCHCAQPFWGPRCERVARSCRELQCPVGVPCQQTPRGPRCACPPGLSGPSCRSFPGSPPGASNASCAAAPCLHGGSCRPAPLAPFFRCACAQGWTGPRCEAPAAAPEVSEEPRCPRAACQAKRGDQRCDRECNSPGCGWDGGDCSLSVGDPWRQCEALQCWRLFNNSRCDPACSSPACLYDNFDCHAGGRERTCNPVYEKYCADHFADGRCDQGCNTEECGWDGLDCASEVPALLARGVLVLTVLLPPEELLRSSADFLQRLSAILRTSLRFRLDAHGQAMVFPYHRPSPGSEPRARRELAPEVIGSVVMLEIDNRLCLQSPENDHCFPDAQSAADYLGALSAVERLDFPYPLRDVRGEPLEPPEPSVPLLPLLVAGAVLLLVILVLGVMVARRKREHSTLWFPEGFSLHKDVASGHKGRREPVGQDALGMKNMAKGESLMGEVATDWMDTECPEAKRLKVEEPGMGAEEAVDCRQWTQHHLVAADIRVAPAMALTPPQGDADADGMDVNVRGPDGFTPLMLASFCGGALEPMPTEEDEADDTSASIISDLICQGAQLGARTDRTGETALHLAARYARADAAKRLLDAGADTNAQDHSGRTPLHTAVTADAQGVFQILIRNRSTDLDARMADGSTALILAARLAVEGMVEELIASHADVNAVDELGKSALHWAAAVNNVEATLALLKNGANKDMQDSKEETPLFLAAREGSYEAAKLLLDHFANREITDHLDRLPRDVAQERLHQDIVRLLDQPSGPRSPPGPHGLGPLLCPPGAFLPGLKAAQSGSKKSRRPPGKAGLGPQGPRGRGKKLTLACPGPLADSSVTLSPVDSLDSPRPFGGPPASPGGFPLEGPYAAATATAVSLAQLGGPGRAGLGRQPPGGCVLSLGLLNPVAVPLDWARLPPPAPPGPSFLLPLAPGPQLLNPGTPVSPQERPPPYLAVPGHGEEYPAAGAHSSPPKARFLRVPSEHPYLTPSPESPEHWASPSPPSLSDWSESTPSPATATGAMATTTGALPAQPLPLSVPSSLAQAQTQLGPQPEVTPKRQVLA

[20] = small-molecule microarray binders of probe aEGFR, primary screen, biochemical, biotinylated probe, 635/667 nm fluorescence (AID 1097); conditions: higher = more signal;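 further: probe is a biotinylated anti-EGFR antibody binding compounds printed on slides; score combines fluorescence near 667 nm and signal to noise of each spot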

SMILES | composite z-score [1] | composite z-score [2] | composite z-score [3] | composite z-score [4] | composite z-score [5] | composite z-score [6] | composite z-score [7] | z-score [8] | composite z-score [9] | composite z-score [10] | composite z-score [11] | z-score [12] | z-score [13] | z-score [14] | composite z-score [15] | z-score [16] | composite z-score [17] | composite z-score [18] | composite z-score [19] | composite z-score [20]
CC(C)(C)N1C(=O)[C@H]2[C@H]3[C@H](O)[C@H](O)CC(=NNC(=O)OCc4ccccc4)[C@@H]3CC[C@H]2C1=O | -0.387 | 0.376 | -0.136 | 0.64 | 0.447 | -0.0123 | 0.254 | 0.674 (inactive) | 0.278 | -0.161 | 0.561 | -0.668 (inactive) | 0.588 (inactive) | 9.42 (active) | 0.883 | 0.45 (inactive) | -0.0824 | 0.457 | 0.586 | 0.172
CCOC(=O)[C@H](CC(C)C)NC(=O)CCC1CC(OC(=O)NCc2ccc3c(c2)OCO3)CC2(CCCC(COC(=O)NCCc3ccccc3OC)O2)O1 (stereo not given in full) | -0.693 | 0.309 | -0.085 | 0.554 | 1.26 | 0.53 | 0.978 | 1.01 (inactive) | 0.14 | -0.15 | 1.34 | -0.156 (inactive) | 0.249 (inactive) | 0.947 (inactive) | 1.99 | -0.133 (inactive) | -0.136 | 0.474 | 1.11 | -0.0177
CC(=O)OC[C@H]1O[C@H](CC=NOC(C)CN2CCCc3nc(C)c(C)cc32)C=C[C@@H]1OC(C)=O (stereo not given in full) | -0.255 | 0.28 | -0.0621 | 0.677 | 0.804 | -0.188 | 0.819 | 0.437 (inactive) | 0.371 | 0.0637 | 1.19 | 0.489 (inactive) | 0.483 (inactive) | -0.344 (inactive) | 0.771 | 1.14 (inactive) | 0.0961 | 0.977 | 1.04 | 0.0473
CCOC(=O)[C@H](Cc1ccccc1)NC(=O)CCC1CC(OC(=O)NCc2cccc3ccccc23)CC2(CCCC(COC(=O)NCCc3ccccc3OC)O2)O1 (stereo not given in full) | -0.568 | 0.0631 | -0.0538 | 0.586 | 0.967 | 0.341 | 1.02 | 1.37 (inactive) | 0.327 | 0.0623 | 1.4 | 0.105 (inactive) | 0.503 (inactive) | 0.296 (inactive) | 1.95 | -0.164 (inactive) | 0.0108 | 0.591 | 0.819 | -0.0396
COc1ccc(COC(=O)NN=C2C[C@@H](O)[C@@H](O)[C@@H]3[C@@H]4C(=O)N(c5cccc(Oc6ccccc6)c5)C(=O)[C@@H]4CC[C@H]23)cc1 | 0.937 | -0.379 | -0.138 | 0.0478 | -0.311 | 0.783 | -0.317 | 0.632 (inactive) | 0.85 | -0.0994 | -0.412 | 0.135 (inactive) | -0.655 (inactive) | -0.693 (inactive) | 0.717 | 1.02 (inactive) | 0.297 | -0.476 | 0.148 | -0.109
CC(C)CON=C1[C@H]2CCn3c(=O)n(C)c(=O)n3[C@H]2[C@H](O)[C@@H]2O[C@H]12 | -0.553 | -0.0908 | -0.136 | 0.469 | 0.493 | 0.288 | 0.157 | -0.0014 (inactive) | -0.0694 | 0.0505 | -0.117 | 0.0116 (inactive) | -0.08 (inactive) | -0.6 (inactive) | -0.0761 | 0.253 (inactive) | -0.112 | 0.757 | 0.861 | 0.006
COC(=O)[C@@H]1CC[C@H](C)[C@@H](c2ccc(C)cc2)N1C(=O)c1ccc(C=NO[C@@H](C)c2cc(-c3c(C)cc(C)cc3C)no2)cc1 | -0.4 | 0.58 | -0.166 | 0.219 | 0.239 | 0.0688 | 0.38 | -1.21 (inactive) | 0.188 | -0.0237 | 1.05 | -0.0984 (inactive) | 0.358 (inactive) | 0.612 (inactive) | 0.919 | 0.328 (inactive) | -0.0727 | 0.3 | 0.35 | -0.165
C=CC[C@@H]1C=C[C@H](ON=C(C)CCN2CCCCc3nc(C)c(C)cc32)[C@@H](CO)O1 | 0.407 | 1.57 | -0.0704 | 0.129 | 0.145 | 0.37 | 0.899 | 0.389 (inactive) | 0.238 | 0.0053 | 1.47 | -1.19 (inactive) | 0.805 (inactive) | -0.508 (inactive) | 1.77 | -0.0376 (inactive) | -0.0769 | 1.21 | 0.67 | 0.044
CC(C)C(=O)N[C@H]1CCCN1C(=O)C=Cc1ccccc1 | -0.174 | 0.253 | -0.0212 | 0.803 | 0.74 | -0.219 | 0.72 | -0.302 (inactive) | 0.214 | -0.0319 | 0.876 | 0.624 (inactive) | 0.495 (inactive) | 1.02 (inactive) | 0.0445 | 0.267 (inactive) | -0.0022 | 1.13 | 0.826 | 0.125
CON=C[C@@H](OC)[C@H](C)C=CCC(=O)OC | -0.447 | 0.0818 | -0.191 | 0.172 | -0.0904 | -0.513 | -0.499 | -0.0681 (inactive) | 0.272 | 0.0401 | -0.608 | -0.177 (inactive) | -0.289 (inactive) | -0.0697 (inactive) | -0.312 | 0.0478 (inactive) | -0.0702 | 0.327 | -0.151 | -0.22
